From ChEMBL document CHEMBL4513135, “CO-ADD screening of IQOG CSIS (Spain) compounds” come the findings set out here.

The subject of one experiment is Klebsiella pneumoniae. As to conditions: Concentration 32 ug.mL-1; ASSAY_TEST Inhibition of Bacterial Growth; detection method Absorption (OD600); MEDIA CAMHB; plate type 384well; NBS; CORNING #3640; time 18 hr.
In a further experiment the test system is Candida albicans. As to conditions: 32 ug/mL.
A further experiment has as its system Cryptococcus neoformans. Particulars: Concentration 32 ug.mL-1; ASSAY_TEST Inhibition of Fungal Growth; detection method Resazurin; Absorption (OD600-OD570); plate type 384well; NBS; CORNING #3640.

SMILES strings stand for the structures. Measured potencies and affinities stand elsewhere.

In the case of `CCOC(=O)c1c(C)nc(/N=N/c2nc(C)c(C(=O)OCC)c(-c3ccccc3)c2C#N)c(C#N)c1-c1ccccc1`, the figures for the Inhibition in the experiment on Klebsiella pneumoniae, with Candida albicans and with Cryptococcus neoformans were 0.93%, -1.11% and -2.65%, respectively.

With `O=C1C=C(Nc2ccccc2)C(=O)N1c1ccccc1`, the figures for the Inhibition in the experiment with Klebsiella pneumoniae, in the experiment on Candida albicans and in the experiment with Cryptococcus neoformans were 6.46%, -0.48% and -3.49%, respectively.

Turning to `COC(=O)C(C#N)=Cc1ccccc1`, the Inhibition in the experiment on Klebsiella pneumoniae is 12.71%; in the experiment with Candida albicans, 3.86%; with Cryptococcus neoformans, -2.58%.

On to `Cc1nc(Nc2ccccc2)c2c(C)nn(-c3ccccc3)c2n1`, for which the Inhibition was -3.39% with Klebsiella pneumoniae, -2.39% in the experiment with Candida albicans and -3.19% with Cryptococcus neoformans.

Turning to `Cc1nc2c3c(C)nn(-c4ccccc4)c3ncn2n1`, the Inhibition in the experiment with Klebsiella pneumoniae was 13.92%; in the experiment with Candida albicans it was -0.04%; with Cryptococcus neoformans, -2.13%.

In the case of `Cl.Nc1c2c(nc3c1C(c1ccccc1)c1c(ccc4ccccc14)O3)CCCC2` (centres undefined), the figures for the Inhibition in the experiment with Klebsiella pneumoniae, with Candida albicans and with Cryptococcus neoformans were 8.19%, 1.33% and -0.7%, respectively.

As for `CC1(C)OC(=O)C(=Cc2ccc([N+](=O)[O-])cc2)C(=O)O1`, the Inhibition with Klebsiella pneumoniae was 18.71%; with Candida albicans, 1.46%; in the experiment with Cryptococcus neoformans, -6.06%.

Regarding `N#CC1=C(Cl)Oc2c(ccc3ccccc23)C1c1cccc([N+](=O)[O-])c1` (centres undefined), the Inhibition is 4.09% in the experiment with Klebsiella pneumoniae, 6.77% in the experiment with Candida albicans and -37.01% in the experiment with Cryptococcus neoformans.

Take `COc1ccc2c(c1)cc(CNc1ccccc1)n2C`: the Inhibition was 12.88% in the experiment on Klebsiella pneumoniae, 1.07% in the experiment on Candida albicans and -85.66% with Cryptococcus neoformans.

Take `O=C(O)/C(=C\c1ccccc1)NC(=O)c1ccccc1`: the results for the Inhibition with Klebsiella pneumoniae, with Candida albicans and with Cryptococcus neoformans were 17.85%, 1.39% and -3.88%, respectively.

For `Cc1nn(-c2ccccc2)c2ncnc(NCc3ccccc3)c12`, the Inhibition is 6.27% in the experiment with Klebsiella pneumoniae, -0.21% in the experiment with Candida albicans and -3.05% with Cryptococcus neoformans.

On to `CCOc1nc(N)c(C#N)cc1C#N.Cl`, for which the Inhibition in the experiment on Klebsiella pneumoniae is -1.63%; in the experiment with Candida albicans, 2.86%; with Cryptococcus neoformans, -26.15%.

`O=C(O)n1ccc2ccccc21`: the Inhibition is 4.22% in the experiment on Klebsiella pneumoniae, 4.1% with Candida albicans and -3.58% in the experiment on Cryptococcus neoformans.

On to `CC1Cc2c(Br)nc3nc4c(c(N)c3c2NC1=O)CCCC4` (centres undefined), for which the figures for the Inhibition in the experiment with Klebsiella pneumoniae, in the experiment with Candida albicans and in the experiment with Cryptococcus neoformans were 20.62%, -0.9% and -91.63%, respectively.

Take `Cc1ccc(-c2c(C#N)c(N)nc3c2S(=O)(=O)OC3(C)C)cc1`: the Inhibition was 10.18% in the experiment on Klebsiella pneumoniae, 1.92% in the experiment on Candida albicans and -1.83% with Cryptococcus neoformans.

On to `C#CCN(C)c1nc(NCCCC2CCN(Cc3ccccc3)CC2)c(C#N)cc1C#N`, for which the Inhibition with Klebsiella pneumoniae is -7.79%; in the experiment on Candida albicans, 3.51%; with Cryptococcus neoformans it was -58.85%.

In the case of `N#Cc1c(N)nc(NC2CCN(Cc3ccccc3)CC2)c(C#N)c1-c1ccccc1`, the Inhibition in the experiment on Klebsiella pneumoniae is 9.32%; with Candida albicans it was 2.69%; in the experiment with Cryptococcus neoformans, -66.18%.

Consider `CC(=O)CC(=O)N1[C@@H]2C[C@H]3CCC2(CS1(=O)=O)C3(C)C`, for which the Inhibition in the experiment on Klebsiella pneumoniae was 13.63%; in the experiment with Candida albicans, 5.03%; in the experiment on Cryptococcus neoformans it was -2.49%.

`CC1CN(C)c2c(C#N)c(-c3ccccc3)c(C#N)c(=N)n21` (centres undefined): the Inhibition in the experiment with Klebsiella pneumoniae was 18.9%; in the experiment on Candida albicans, 1.63%; in the experiment with Cryptococcus neoformans, -66.3%.

For `Cc1ccc2nc(Cl)c(/C=N/N)cc2c1`, the Inhibition in the experiment with Klebsiella pneumoniae is 10.01%; in the experiment with Candida albicans it was 15.7%; with Cryptococcus neoformans it was -3.85%.

In the case of `Cc1[nH]nc2c1C(c1cccc([N+](=O)[O-])c1)C(C#N)=C(N)O2` (centres undefined), the Inhibition in the experiment on Klebsiella pneumoniae is 18.43%; with Candida albicans it was -0.54%; in the experiment on Cryptococcus neoformans, -0.61%.

Take `N#Cc1c(N)nc(O)c(C#N)c1-c1ccccc1`: the Inhibition with Klebsiella pneumoniae was -0.05%; in the experiment on Candida albicans, 5.45%; with Cryptococcus neoformans it was -42.69%.

Turning to `N#Cc1c(N)nc(Cl)c(C#N)c1-c1ccccc1`, the Inhibition with Klebsiella pneumoniae was 1.22%; with Candida albicans it was 6.28%; with Cryptococcus neoformans, -2.34%.

Consider `C=CCNc1[nH]c2ccc(O)cc2c1C#N`, for which the Inhibition was 7.13% in the experiment with Klebsiella pneumoniae, 2.34% with Candida albicans and -48.34% with Cryptococcus neoformans.

Take `N#CC1(Br)C(=NBr)Oc2ccc3ccccc3c2C1c1ccc([N+](=O)[O-])cc1` (centres undefined): the values for the Inhibition in the experiment with Klebsiella pneumoniae, in the experiment on Candida albicans and with Cryptococcus neoformans were -0.48%, 2.19% and -71.87%, respectively.

As for `Cl.N#Cc1c(N)nc(NCCO)c(C#N)c1-c1ccccc1`, the Inhibition in the experiment with Klebsiella pneumoniae was 7.62%; in the experiment on Candida albicans it was 1.4%; with Cryptococcus neoformans it was -7.17%.

With `COc1ccc2cc(C3C4=C(CC(C)(C)CC4=O)Oc4nc5c(c(N)c43)CCCC5)c(Cl)nc2c1` (centres undefined), the Inhibition is 5.45% in the experiment with Klebsiella pneumoniae, 7.25% in the experiment with Candida albicans and -9.09% in the experiment on Cryptococcus neoformans.

`C#CCN(C)c1nc(NCCC2CCN(Cc3ccccc3)CC2)c(C#N)cc1C#N.Cl`: the values for the Inhibition in the experiment with Klebsiella pneumoniae, with Candida albicans and in the experiment on Cryptococcus neoformans were 3.63%, -0.31% and 0.75%, respectively.

With `Cn1ccnc1C1c2c(nc3c(c2N)CCC3)Oc2ccc3ccccc3c21` (centres undefined), the Inhibition in the experiment with Klebsiella pneumoniae is 7.74%; in the experiment on Candida albicans it was 1.46%; in the experiment with Cryptococcus neoformans, -36.13%.

As for `N#Cc1cccnc1Cl`, the Inhibition is 9.13% with Klebsiella pneumoniae, -0.53% in the experiment with Candida albicans and -53.41% with Cryptococcus neoformans.

Turning to `C/C(Cc1ccccc1)=N\NC(=O)c1c[nH]c2ccccc12`, the Inhibition with Klebsiella pneumoniae was -16.37%; in the experiment with Candida albicans, 5.16%; in the experiment on Cryptococcus neoformans, 2.61%.

In the case of `CN(Cc1cn(Cc2ccccc2)nn1)Cc1cc2cc(OCCCC3CCN(Cc4ccccc4)CC3)ccc2n1C`, the values for the Inhibition in the experiment with Klebsiella pneumoniae, with Candida albicans and with Cryptococcus neoformans were 4.39%, 2.75% and -73.92%, respectively.

`CC(=O)Nc1nc(Cl)c(C#N)c(-c2ccccc2)c1C#N`: the Inhibition with Klebsiella pneumoniae was 7.97%; with Candida albicans, 1.84%; in the experiment with Cryptococcus neoformans it was -41.58%.
